{"source": "ChEMBL document CHEMBL1157539", "about": "“Thousands of chemical starting points for antimalarial lead identification” (Nature, 2010)"}
{"tested_on": "Plasmodium falciparum", "assay": "GSK_TCMDC: Inhibition of Plasmodium falciparum 3D7 in whole red blood cells, using parasite LDH activity as an index of growth. Test compounds present at 2uM", "assay_type": "functional", "units": {"Inhibition": "%"}}
{"molecule": "COc1cc2ncnc(Nc3ccc(OCc4ccccc4)c(I)c3)c2cc1OC.Cl", "Inhibition": 98}
{"molecule": "Cc1ccc(O)cc1Nc1ccnc2cc(-c3csc(CN(C)CCN(C)C)n3)ccc12", "Inhibition": 100}
{"molecule": "O=[N+]([O-])c1cccc(-c2ccc(C=NNc3cc(N4CCCC4)nc(N4CCCC4)n3)o2)c1", "Inhibition": 100}
{"molecule": "CCCCCCc1cc2cc(-c3nc(-c4ccc(OC)cc4)cs3)c(=O)oc2cc1O", "Inhibition": 97}
{"molecule": "Cc1c(Cc2ccccc2Br)cnc2nc(N)nc(N)c12.Cl", "Inhibition": 88}
{"molecule": "Br.CC(C)(C)c1ccc(OCCCON2C(=N)N=C(N)NC2(C)C)c(C(C)(C)C)c1", "Inhibition": 93}
{"molecule": "OC[C@H]1CCCN1CC#Cc1cc2c(Nc3ccc(OCc4cccc(F)c4)c(Cl)c3)ncnc2s1", "Inhibition": 89}
{"molecule": "CCN(CC)CCN(Cc1ccc(-c2ccc(C(F)(F)F)cc2)cc1)C(=O)Cn1c(CCc2ccc(F)c(F)c2F)nc(=O)c2ccc(F)cc21.O=C(O)C(O)C(O)C(=O)O", "Inhibition": 98}
{"molecule": "Cc1noc(C)c1C(=O)N1CCc2cc3nccc(N4CCN5CCC[C@H]5C4)c3cc21", "Inhibition": 93}
{"molecule": "Cc1cccc2nc(-c3cccc(-c4cccc(NC(=O)c5cncn5C)c4)c3)[nH]c12", "Inhibition": 100}
{"molecule": "O=C(/C=C/c1ccc(Cl)c(Cl)c1)NCCCCCN1CCC(NC(=S)Nc2ccc(Cl)cc2)CC1", "Inhibition": 99}
{"molecule": "CC(=O)Nc1ccc(Cl)c(Cl)c1", "Inhibition": 95}
{"molecule": "COc1cc2nc(NCCc3ccccc3)nc(NCc3cnn(C)c3C)c2cc1OC", "Inhibition": 99}
{"molecule": "Cl.O=C(/C=C/c1cccc(Cl)c1)Nc1ccc2nc(CN3CCCC3)ccc2c1", "Inhibition": 99}
{"molecule": "CCN1CCN(C(=O)NC(C(=O)N(C)Cc2ccc(-c3ccc(C(F)(F)F)cc3)cc2)c2cccs2)C(=O)C1=O", "note": "(stereo not given)", "Inhibition": 99}
{"molecule": "COc1ccc(CN2CCC(Oc3cccc(NC(=O)c4ccc(C(F)(F)F)cc4)c3)CC2)cc1.O=C(O)C(F)(F)F", "Inhibition": 95}
{"molecule": "CCCCCC(C)C(C)c1cc(O)c2c(c1)OC(C)(C)CC2(O)c1ccccn1", "note": "(stereo not given)", "Inhibition": 98}
{"molecule": "O=C(Nc1ccncc1)c1cc(C(=O)Nc2ccncc2)cc([N+](=O)[O-])c1", "Inhibition": 100}
{"molecule": "Oc1cc(Nc2ccnc3cc(-c4ccc(CN5CCCCC5)o4)c(Cl)cc23)c(Cl)cc1F", "Inhibition": 100}
{"molecule": "CC(=O)Nc1ccc(CN(Cc2ccc(F)cc2)Cc2ccc3c(c2)OCO3)cc1", "Inhibition": 91}
{"molecule": "CC(C)C(=O)NC(c1ccc(Cl)cc1)c1ccc2cccnc2c1O", "note": "(stereo not given)", "Inhibition": 91}
{"molecule": "CS(=O)(=O)Cc1cccc(Nc2ncc(Cl)c(Nc3cccnc3C(N)=O)n2)c1.Cl", "Inhibition": 96}
{"molecule": "CCN(CCCN1CCCCC1)c1cc(C)nc(Nc2cccc(OC(F)(F)F)c2)n1.O=C(O)C(F)(F)F", "Inhibition": 100}
{"molecule": "O=C(Nc1cccc(-c2csc(-c3nc4ccccc4[nH]3)c2)c1)c1ccoc1", "Inhibition": 96}
{"molecule": "O=C(Nc1ccccc1)Nc1cccc(-c2nn3c(OCCN4CCCC4)cccc3c2-c2ccncc2)c1", "Inhibition": 100}
{"molecule": "CN(CCCCCN1CCC(NC(=O)Nc2ccc(Oc3ccccc3)cc2)C1)C(=O)/C=C/c1ccc(Cl)c(Cl)c1", "note": "(stereo not given)", "Inhibition": 98}
{"molecule": "Cc1cc(N2CCOCC2)nc2ccc(NC(=O)c3ccc(Cl)c([N+](=O)[O-])c3)cc12", "Inhibition": 98}
{"molecule": "CN1CCN(c2cc(-c3ccncc3)nc(-c3cccnc3)n2)CC1", "Inhibition": 100}
{"molecule": "O=S(=O)(c1c(Cl)cccc1Cl)N1CCCCC(c2ccc(C(F)(F)F)cc2)=N1", "Inhibition": 99}
{"molecule": "Cl.N=C(N)Nc1nccc(NCc2ccccc2)n1", "Inhibition": 88}
{"molecule": "COc1c(OC)c(OC)c2ccccc2c1CCNCCCCNCCc1c(OC)c(OC)c(OC)c2ccccc12.CS(=O)(=O)O", "Inhibition": 99}
{"molecule": "O=C(NC1CCN(CCCOc2ccnc3cc(Cl)ccc23)C1)c1ccc(Br)cc1", "note": "(stereo not given)", "Inhibition": 86}
{"molecule": "Cc1ccccc1C1CCN(C2CCC(NC(=O)/C=C/c3cc(F)cc(F)c3)CC2)CC1", "note": "(stereo not given)", "Inhibition": 99}
{"molecule": "CCc1nc(N)nc(N)c1-c1ccc(F)cc1", "Inhibition": 96}
{"molecule": "CCN1CCC(N(Cc2ccc(-c3ccc(C(F)(F)F)cc3)cc2)C(=O)Cn2c(SCc3ccc(F)cc3)nc(=O)c3c2CCC3)CC1.O=C(O)C(O)C(O)C(=O)O", "Inhibition": 90}
{"molecule": "CS(=O)(=O)CCNCc1cccc(-c2cc3c(Nc4ccc(OCc5cccc(F)c5)c(Cl)c4)ncnc3s2)c1.O=C(O)C(F)(F)F", "Inhibition": 100}
{"molecule": "O=C(Nc1ccc(-c2cncc(NCCCN3CCCC3)c2)cc1)c1ccccc1", "Inhibition": 94}
{"molecule": "O=C(Nc1cccc(-c2cccc(-c3nc4ccccc4[nH]3)c2)c1)Nc1ccc(Cl)c(Cl)c1", "Inhibition": 100}
{"molecule": "Cc1cc(Nc2cccc(C(F)(F)F)c2)nc2ccc(NC(=O)c3ccc(=O)[nH]c3)cc12", "Inhibition": 100}
{"molecule": "CC(C)c1ccc(NC(=O)N[C@H]2CCN(CCCCCNC(=O)/C=C/c3ccc(Cl)c(Cl)c3)C2)cc1", "Inhibition": 100}
{"tested_on": "Plasmodium falciparum", "assay": "GSK_TCMDC: Inhibition of Plasmodium falciparum Dd2 in whole red blood cells, using parasite LDH activity as an index of growth. Test compounds present at 2uM", "assay_type": "functional", "units": {"Inhibition": "%"}}
{"molecule": "COc1cc2ncnc(Nc3ccc(OCc4ccccc4)c(I)c3)c2cc1OC.Cl", "Inhibition": 62}
{"molecule": "Cc1ccc(O)cc1Nc1ccnc2cc(-c3csc(CN(C)CCN(C)C)n3)ccc12", "Inhibition": 80}
{"molecule": "O=[N+]([O-])c1cccc(-c2ccc(C=NNc3cc(N4CCCC4)nc(N4CCCC4)n3)o2)c1", "Inhibition": 67}
{"molecule": "CCCCCCc1cc2cc(-c3nc(-c4ccc(OC)cc4)cs3)c(=O)oc2cc1O", "Inhibition": 93}
{"molecule": "Cc1c(Cc2ccccc2Br)cnc2nc(N)nc(N)c12.Cl", "Inhibition": 97}
{"molecule": "Br.CC(C)(C)c1ccc(OCCCON2C(=N)N=C(N)NC2(C)C)c(C(C)(C)C)c1", "Inhibition": 97}
{"molecule": "OC[C@H]1CCCN1CC#Cc1cc2c(Nc3ccc(OCc4cccc(F)c4)c(Cl)c3)ncnc2s1", "Inhibition": 6}
{"molecule": "CCN(CC)CCN(Cc1ccc(-c2ccc(C(F)(F)F)cc2)cc1)C(=O)Cn1c(CCc2ccc(F)c(F)c2F)nc(=O)c2ccc(F)cc21.O=C(O)C(O)C(O)C(=O)O", "Inhibition": 46}
{"molecule": "Cc1noc(C)c1C(=O)N1CCc2cc3nccc(N4CCN5CCC[C@H]5C4)c3cc21", "Inhibition": 9}
{"molecule": "Cc1cccc2nc(-c3cccc(-c4cccc(NC(=O)c5cncn5C)c4)c3)[nH]c12", "Inhibition": 91}
{"molecule": "O=C(/C=C/c1ccc(Cl)c(Cl)c1)NCCCCCN1CCC(NC(=S)Nc2ccc(Cl)cc2)CC1", "Inhibition": 41}
{"molecule": "CC(=O)Nc1ccc(Cl)c(Cl)c1", "Inhibition": 98}
{"molecule": "COc1cc2nc(NCCc3ccccc3)nc(NCc3cnn(C)c3C)c2cc1OC", "Inhibition": 94}
{"molecule": "Cl.O=C(/C=C/c1cccc(Cl)c1)Nc1ccc2nc(CN3CCCC3)ccc2c1", "Inhibition": 42}
{"molecule": "CCN1CCN(C(=O)NC(C(=O)N(C)Cc2ccc(-c3ccc(C(F)(F)F)cc3)cc2)c2cccs2)C(=O)C1=O", "note": "(stereo not given)", "Inhibition": 95}
{"molecule": "COc1ccc(CN2CCC(Oc3cccc(NC(=O)c4ccc(C(F)(F)F)cc4)c3)CC2)cc1.O=C(O)C(F)(F)F", "Inhibition": 20}
{"molecule": "CCCCCC(C)C(C)c1cc(O)c2c(c1)OC(C)(C)CC2(O)c1ccccn1", "note": "(stereo not given)", "Inhibition": 3}
{"molecule": "O=C(Nc1ccncc1)c1cc(C(=O)Nc2ccncc2)cc([N+](=O)[O-])c1", "Inhibition": 50}
{"molecule": "Oc1cc(Nc2ccnc3cc(-c4ccc(CN5CCCCC5)o4)c(Cl)cc23)c(Cl)cc1F", "Inhibition": 64}
{"molecule": "CC(=O)Nc1ccc(CN(Cc2ccc(F)cc2)Cc2ccc3c(c2)OCO3)cc1", "Inhibition": 87}
{"molecule": "CC(C)C(=O)NC(c1ccc(Cl)cc1)c1ccc2cccnc2c1O", "note": "(stereo not given)", "Inhibition": 70}
{"molecule": "CS(=O)(=O)Cc1cccc(Nc2ncc(Cl)c(Nc3cccnc3C(N)=O)n2)c1.Cl", "Inhibition": 97}
{"molecule": "CCN(CCCN1CCCCC1)c1cc(C)nc(Nc2cccc(OC(F)(F)F)c2)n1.O=C(O)C(F)(F)F", "Inhibition": 99}
{"molecule": "O=C(Nc1cccc(-c2csc(-c3nc4ccccc4[nH]3)c2)c1)c1ccoc1", "Inhibition": 67}
{"molecule": "O=C(Nc1ccccc1)Nc1cccc(-c2nn3c(OCCN4CCCC4)cccc3c2-c2ccncc2)c1", "Inhibition": 98}
{"molecule": "CN(CCCCCN1CCC(NC(=O)Nc2ccc(Oc3ccccc3)cc2)C1)C(=O)/C=C/c1ccc(Cl)c(Cl)c1", "note": "(stereo not given)", "Inhibition": 14}
{"molecule": "Cc1cc(N2CCOCC2)nc2ccc(NC(=O)c3ccc(Cl)c([N+](=O)[O-])c3)cc12", "Inhibition": 15}
{"molecule": "CN1CCN(c2cc(-c3ccncc3)nc(-c3cccnc3)n2)CC1", "Inhibition": 98}
{"molecule": "O=S(=O)(c1c(Cl)cccc1Cl)N1CCCCC(c2ccc(C(F)(F)F)cc2)=N1", "Inhibition": 98}
{"molecule": "Cl.N=C(N)Nc1nccc(NCc2ccccc2)n1", "Inhibition": 48}
{"molecule": "COc1c(OC)c(OC)c2ccccc2c1CCNCCCCNCCc1c(OC)c(OC)c(OC)c2ccccc12.CS(=O)(=O)O", "Inhibition": 72}
{"molecule": "O=C(NC1CCN(CCCOc2ccnc3cc(Cl)ccc23)C1)c1ccc(Br)cc1", "note": "(stereo not given)", "Inhibition": 87}
{"molecule": "Cc1ccccc1C1CCN(C2CCC(NC(=O)/C=C/c3cc(F)cc(F)c3)CC2)CC1", "note": "(stereo not given)", "Inhibition": 33}
{"molecule": "CCc1nc(N)nc(N)c1-c1ccc(F)cc1", "Inhibition": 0}
{"molecule": "CCN1CCC(N(Cc2ccc(-c3ccc(C(F)(F)F)cc3)cc2)C(=O)Cn2c(SCc3ccc(F)cc3)nc(=O)c3c2CCC3)CC1.O=C(O)C(O)C(O)C(=O)O", "Inhibition": 96}
{"molecule": "CS(=O)(=O)CCNCc1cccc(-c2cc3c(Nc4ccc(OCc5cccc(F)c5)c(Cl)c4)ncnc3s2)c1.O=C(O)C(F)(F)F", "Inhibition": 97}
{"molecule": "O=C(Nc1ccc(-c2cncc(NCCCN3CCCC3)c2)cc1)c1ccccc1", "Inhibition": 49}
{"molecule": "O=C(Nc1cccc(-c2cccc(-c3nc4ccccc4[nH]3)c2)c1)Nc1ccc(Cl)c(Cl)c1", "Inhibition": 98}
{"molecule": "Cc1cc(Nc2cccc(C(F)(F)F)c2)nc2ccc(NC(=O)c3ccc(=O)[nH]c3)cc12", "Inhibition": 60}
{"molecule": "CC(C)c1ccc(NC(=O)N[C@H]2CCN(CCCCCNC(=O)/C=C/c3ccc(Cl)c(Cl)c3)C2)cc1", "Inhibition": 14}
